Data: the supplement of paper PMC11732987, “Enantioselective OTUD7B fragment discovery through chemoproteomics screening and high-throughput optimisation” (Communications Chemistry, 2025)

Tests used:
Experiment in all cases: log2 ratio of Biotin-Ahx-Ub-VS probe labelling (fragment/DMSO); higher = less target engagement (more negative = stronger competition), active = hit call of the paper (q ≤ 0.05, log2 ratio ≤ -1)
Conditions in all cases: compound concentration: 200 uM; treatment time: 3 h
USP34 = USP34 (UniProt Q70CQ2)
Method in brief: (§1)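 HEK293T lysate, 495 µg per sample in Tris/CHAPS/IGEPAL buffer with protease inhibitors, was treated in triplicate with fragment at 200 µM or vehicle for 3 h and then with Biotin-Ahx-Ub-VS at 0.5 µM final for 1 h. Labelled DUBs were NeutrAvidin-enriched, digested with LysC and trypsin, and run by diaPASEF LC-MS/MS. Spectronaut label-free quantities were global-median-normalised, and values are average log2 fragment/vehicle ratios by unpaired t-test on proteins with ≥2 unique peptides.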

USP36 = target: T1, USP36 (UniProt Q9P275)
T1 sequence (whole entry): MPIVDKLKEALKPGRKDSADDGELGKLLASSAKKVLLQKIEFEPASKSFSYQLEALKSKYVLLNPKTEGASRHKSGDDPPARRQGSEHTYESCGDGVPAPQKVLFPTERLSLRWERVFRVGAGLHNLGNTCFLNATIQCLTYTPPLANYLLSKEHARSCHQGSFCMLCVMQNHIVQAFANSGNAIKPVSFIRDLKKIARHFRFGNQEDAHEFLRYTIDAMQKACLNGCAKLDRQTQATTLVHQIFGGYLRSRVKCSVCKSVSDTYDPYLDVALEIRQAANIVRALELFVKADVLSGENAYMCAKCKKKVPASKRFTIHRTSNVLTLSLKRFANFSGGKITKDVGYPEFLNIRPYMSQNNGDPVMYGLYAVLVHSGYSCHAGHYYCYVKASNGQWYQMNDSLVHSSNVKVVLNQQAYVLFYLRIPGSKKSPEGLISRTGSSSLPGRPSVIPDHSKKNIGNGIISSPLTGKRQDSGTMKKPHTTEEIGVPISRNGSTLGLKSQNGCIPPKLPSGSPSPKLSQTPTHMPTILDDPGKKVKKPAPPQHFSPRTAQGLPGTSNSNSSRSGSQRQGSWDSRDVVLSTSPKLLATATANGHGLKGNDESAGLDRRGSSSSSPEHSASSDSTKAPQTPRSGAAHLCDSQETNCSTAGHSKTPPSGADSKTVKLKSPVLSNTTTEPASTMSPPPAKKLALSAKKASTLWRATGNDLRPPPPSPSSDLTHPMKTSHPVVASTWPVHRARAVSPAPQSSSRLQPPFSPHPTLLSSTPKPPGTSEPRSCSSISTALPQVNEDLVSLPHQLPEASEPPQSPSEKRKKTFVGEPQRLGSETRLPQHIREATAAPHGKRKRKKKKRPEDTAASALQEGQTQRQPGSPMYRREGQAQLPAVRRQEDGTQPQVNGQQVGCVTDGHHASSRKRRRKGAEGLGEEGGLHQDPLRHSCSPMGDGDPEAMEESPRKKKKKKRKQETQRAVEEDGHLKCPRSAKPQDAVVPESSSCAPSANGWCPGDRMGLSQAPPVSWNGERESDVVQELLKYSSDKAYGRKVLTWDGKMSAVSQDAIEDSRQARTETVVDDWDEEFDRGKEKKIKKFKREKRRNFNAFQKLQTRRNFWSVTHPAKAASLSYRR
Method in brief: as §1

USP38 = target: T2, USP38 (UniProt Q8NB14)
T2 sequence (whole entry): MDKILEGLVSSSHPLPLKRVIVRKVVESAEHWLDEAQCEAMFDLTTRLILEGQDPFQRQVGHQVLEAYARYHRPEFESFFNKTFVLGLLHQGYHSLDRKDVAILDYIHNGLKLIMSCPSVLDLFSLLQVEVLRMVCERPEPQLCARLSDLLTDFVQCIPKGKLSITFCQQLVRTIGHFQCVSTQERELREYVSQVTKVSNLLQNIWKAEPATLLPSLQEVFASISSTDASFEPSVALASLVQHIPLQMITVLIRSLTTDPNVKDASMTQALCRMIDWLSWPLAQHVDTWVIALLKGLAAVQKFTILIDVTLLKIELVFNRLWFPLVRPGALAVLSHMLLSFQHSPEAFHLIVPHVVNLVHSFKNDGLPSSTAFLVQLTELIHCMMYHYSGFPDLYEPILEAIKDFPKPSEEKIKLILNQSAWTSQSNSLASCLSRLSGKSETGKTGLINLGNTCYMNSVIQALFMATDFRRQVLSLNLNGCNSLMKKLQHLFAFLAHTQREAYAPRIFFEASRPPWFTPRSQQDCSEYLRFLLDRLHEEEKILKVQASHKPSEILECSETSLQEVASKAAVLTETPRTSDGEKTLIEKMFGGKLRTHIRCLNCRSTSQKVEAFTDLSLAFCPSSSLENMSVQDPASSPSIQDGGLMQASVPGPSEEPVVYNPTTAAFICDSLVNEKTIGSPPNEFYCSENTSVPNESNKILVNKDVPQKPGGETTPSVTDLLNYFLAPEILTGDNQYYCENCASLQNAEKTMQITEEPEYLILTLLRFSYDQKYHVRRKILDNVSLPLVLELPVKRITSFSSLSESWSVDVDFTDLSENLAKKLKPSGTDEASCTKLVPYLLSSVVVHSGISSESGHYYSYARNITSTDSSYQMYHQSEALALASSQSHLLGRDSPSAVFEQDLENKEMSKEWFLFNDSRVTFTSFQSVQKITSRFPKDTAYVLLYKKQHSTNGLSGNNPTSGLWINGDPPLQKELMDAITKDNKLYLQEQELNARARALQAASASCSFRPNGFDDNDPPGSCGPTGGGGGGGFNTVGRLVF
Method in brief: as §1

USP39 = target: T3, USP39 (UniProt Q53GS9)
T3 sequence (whole entry): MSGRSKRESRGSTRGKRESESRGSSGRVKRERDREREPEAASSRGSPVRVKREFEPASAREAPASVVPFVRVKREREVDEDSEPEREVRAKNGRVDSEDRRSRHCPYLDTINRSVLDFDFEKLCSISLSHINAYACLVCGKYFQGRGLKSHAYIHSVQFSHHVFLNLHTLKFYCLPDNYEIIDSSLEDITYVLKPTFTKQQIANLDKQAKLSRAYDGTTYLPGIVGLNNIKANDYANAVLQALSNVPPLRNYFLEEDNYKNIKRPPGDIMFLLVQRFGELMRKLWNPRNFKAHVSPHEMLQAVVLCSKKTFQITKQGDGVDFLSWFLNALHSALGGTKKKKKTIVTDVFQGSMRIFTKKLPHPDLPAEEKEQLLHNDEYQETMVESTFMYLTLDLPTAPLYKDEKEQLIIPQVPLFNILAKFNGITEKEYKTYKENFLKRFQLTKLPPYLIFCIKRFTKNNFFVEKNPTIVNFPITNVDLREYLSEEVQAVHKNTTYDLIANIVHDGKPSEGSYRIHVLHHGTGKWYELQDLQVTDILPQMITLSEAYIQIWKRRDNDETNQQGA
Method in brief: as §1

USP4 = target: T4, USP4 (UniProt Q13107)
T4 sequence (whole entry): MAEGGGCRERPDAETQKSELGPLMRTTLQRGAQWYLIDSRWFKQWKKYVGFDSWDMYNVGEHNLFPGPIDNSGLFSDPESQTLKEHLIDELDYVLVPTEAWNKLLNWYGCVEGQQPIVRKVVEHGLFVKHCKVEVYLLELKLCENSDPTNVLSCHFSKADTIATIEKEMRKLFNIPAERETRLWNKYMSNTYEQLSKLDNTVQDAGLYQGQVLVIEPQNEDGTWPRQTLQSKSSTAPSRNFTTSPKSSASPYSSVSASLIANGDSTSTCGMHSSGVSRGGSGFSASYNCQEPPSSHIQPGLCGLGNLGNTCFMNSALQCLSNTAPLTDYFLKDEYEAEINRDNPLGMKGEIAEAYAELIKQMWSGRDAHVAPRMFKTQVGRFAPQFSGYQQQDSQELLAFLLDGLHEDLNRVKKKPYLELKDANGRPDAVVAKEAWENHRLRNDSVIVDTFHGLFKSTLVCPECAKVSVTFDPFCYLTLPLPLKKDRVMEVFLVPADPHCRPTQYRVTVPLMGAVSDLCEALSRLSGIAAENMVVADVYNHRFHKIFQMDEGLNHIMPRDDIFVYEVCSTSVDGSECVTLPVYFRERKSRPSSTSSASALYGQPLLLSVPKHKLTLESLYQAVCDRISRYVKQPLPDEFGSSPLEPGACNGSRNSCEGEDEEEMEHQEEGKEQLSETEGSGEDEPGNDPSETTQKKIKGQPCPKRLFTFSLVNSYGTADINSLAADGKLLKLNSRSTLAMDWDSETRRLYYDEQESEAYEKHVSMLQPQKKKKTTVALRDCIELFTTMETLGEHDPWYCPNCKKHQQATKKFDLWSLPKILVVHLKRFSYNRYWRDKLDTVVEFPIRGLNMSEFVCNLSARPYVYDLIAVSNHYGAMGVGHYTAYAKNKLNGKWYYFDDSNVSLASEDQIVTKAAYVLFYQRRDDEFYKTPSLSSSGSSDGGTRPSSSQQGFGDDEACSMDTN
Method in brief: as §1

Measured: log2 ratio of Biotin-Ahx-Ub-VS probe labelling

USP34, sequence (Q70CQ2 whole entry, the tested form may be a part): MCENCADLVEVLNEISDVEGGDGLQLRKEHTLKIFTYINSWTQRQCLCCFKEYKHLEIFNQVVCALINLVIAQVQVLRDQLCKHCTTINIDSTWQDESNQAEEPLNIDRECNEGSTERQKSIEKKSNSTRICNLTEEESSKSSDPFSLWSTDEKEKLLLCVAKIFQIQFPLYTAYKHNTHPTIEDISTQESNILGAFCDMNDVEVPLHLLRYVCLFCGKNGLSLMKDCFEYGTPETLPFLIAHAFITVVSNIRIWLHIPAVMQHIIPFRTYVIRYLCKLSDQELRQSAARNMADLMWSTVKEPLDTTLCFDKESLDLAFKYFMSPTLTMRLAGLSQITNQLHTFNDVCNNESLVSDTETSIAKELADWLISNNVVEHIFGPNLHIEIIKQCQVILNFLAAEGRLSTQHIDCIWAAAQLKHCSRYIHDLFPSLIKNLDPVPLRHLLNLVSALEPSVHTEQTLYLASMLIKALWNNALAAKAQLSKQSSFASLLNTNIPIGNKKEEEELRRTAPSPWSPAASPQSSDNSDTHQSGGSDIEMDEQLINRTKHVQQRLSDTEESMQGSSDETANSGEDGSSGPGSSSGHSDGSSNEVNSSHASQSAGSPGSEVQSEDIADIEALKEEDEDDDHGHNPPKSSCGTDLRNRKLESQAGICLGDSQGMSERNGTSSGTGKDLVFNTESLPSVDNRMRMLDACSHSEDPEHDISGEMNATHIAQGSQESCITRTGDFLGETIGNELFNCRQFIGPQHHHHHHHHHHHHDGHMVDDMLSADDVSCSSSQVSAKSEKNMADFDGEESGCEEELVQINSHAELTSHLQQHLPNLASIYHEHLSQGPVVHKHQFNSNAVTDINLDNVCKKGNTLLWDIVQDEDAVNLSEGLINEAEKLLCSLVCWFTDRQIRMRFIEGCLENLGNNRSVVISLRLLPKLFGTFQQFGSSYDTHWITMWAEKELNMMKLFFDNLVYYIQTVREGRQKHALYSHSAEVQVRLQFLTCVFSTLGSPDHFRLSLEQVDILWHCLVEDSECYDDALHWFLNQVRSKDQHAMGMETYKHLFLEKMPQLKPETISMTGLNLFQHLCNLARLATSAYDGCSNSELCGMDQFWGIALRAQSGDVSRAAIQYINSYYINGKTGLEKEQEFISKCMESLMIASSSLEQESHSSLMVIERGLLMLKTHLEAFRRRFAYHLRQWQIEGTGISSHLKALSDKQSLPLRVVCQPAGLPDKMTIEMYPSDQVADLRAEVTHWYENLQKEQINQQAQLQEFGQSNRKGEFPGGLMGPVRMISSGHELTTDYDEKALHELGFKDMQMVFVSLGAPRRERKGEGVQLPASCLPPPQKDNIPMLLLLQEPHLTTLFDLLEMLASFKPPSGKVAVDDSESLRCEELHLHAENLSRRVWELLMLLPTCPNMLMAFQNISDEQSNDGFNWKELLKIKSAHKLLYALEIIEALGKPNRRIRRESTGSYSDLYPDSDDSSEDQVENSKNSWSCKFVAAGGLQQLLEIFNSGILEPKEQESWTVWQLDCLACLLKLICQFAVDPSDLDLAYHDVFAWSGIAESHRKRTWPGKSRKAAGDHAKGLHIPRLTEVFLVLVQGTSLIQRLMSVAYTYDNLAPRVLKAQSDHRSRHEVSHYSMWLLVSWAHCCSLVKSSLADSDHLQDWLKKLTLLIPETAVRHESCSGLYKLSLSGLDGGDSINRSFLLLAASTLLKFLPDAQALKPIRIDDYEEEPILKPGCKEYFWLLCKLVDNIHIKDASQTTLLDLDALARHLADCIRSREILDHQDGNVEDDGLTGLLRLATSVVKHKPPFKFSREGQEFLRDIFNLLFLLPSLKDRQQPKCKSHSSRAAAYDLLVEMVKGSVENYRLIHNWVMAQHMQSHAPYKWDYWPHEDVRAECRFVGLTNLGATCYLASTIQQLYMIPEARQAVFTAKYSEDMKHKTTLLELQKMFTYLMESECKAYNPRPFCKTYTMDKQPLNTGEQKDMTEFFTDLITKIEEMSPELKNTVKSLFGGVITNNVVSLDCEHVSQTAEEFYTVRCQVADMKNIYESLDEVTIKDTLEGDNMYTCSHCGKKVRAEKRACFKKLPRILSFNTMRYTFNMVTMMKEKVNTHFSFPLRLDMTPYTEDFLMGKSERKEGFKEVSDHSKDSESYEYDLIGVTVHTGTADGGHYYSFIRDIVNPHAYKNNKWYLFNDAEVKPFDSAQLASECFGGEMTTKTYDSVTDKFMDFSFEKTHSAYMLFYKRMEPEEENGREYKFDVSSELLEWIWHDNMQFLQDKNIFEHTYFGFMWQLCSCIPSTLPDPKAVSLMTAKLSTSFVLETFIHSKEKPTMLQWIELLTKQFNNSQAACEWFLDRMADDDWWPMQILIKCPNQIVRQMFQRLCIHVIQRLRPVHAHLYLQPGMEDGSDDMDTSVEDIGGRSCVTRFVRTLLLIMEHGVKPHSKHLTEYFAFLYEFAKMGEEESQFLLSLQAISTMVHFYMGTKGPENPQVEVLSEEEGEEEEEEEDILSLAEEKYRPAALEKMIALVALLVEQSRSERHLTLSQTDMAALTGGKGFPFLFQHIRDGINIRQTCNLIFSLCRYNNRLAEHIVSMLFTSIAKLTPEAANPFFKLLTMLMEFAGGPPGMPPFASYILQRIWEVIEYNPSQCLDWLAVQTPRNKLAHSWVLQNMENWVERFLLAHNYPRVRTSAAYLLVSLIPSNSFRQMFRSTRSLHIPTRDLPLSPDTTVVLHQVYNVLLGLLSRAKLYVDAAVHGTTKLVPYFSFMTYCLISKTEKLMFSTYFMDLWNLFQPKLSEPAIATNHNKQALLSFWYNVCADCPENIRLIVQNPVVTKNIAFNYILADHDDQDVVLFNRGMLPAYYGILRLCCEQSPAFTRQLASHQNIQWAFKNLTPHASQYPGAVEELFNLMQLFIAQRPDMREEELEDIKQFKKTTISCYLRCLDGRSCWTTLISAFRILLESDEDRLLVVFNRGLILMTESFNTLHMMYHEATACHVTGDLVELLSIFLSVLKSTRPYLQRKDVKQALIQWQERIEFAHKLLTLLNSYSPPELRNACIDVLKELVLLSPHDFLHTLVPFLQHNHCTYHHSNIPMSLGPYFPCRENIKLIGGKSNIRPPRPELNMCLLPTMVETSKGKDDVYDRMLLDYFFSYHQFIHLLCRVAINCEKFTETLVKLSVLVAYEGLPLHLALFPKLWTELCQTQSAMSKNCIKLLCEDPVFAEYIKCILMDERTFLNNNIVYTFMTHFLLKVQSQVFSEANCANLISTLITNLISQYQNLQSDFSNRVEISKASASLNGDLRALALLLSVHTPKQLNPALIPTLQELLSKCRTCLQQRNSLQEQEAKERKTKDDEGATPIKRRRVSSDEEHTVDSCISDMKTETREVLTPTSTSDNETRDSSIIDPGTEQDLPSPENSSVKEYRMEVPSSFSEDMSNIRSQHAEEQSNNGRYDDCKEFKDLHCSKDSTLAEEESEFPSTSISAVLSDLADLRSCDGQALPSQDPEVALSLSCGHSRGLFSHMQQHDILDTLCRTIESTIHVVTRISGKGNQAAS

COc1ccccc1C(C)NC(=O)CCl (stereo not given)
inactive: USP34 -0.129 | USP36 -0.00263 | USP38 -0.182 | USP39 -0.155 | USP4 -0.226
